Screens from PubChem.
VACV Venus inh – qHTS for Stage-Specific Inhibitors of Vaccinia Orthopoxvirus: Venus Reporter Primary qHTS. Vaccinia virus Venus reporter expression, fluorescence. Potency, µM (top dose mostly 36.5 µM), inactives show at the top dose activity change, negative = inhibition, actives largely listed as inhibitors. 330,000 compounds, 0.46% hits. AID 720580, 2013; calls by dose curve; tested in A549 cells; note: nearly all actives have a fitted effect of over 30% in size
HCV inhibitor – qHTS Assay for Inhibitors of Hepatitis C Virus (HCV) | Potency, µM (top dose mostly 41.8 µM), without a hit: at the top dose activity change, negative = inhibition, usual class: inhibitors | 340,000 compounds, 3.4% hits | Huh7.5.1 HCVcc-Cre infection, luciferase reporter, 44 h | AID 651820, 2012; active = well fitted inhibition curve with a large enough effect; inconclusive = small, poorly fitted or top-dose-only effect, or another doubt; inactive = no such curve, though single readings can be large or run the other way
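Luciferase read-out (15 sec integration) after a 15 min room-temperature substrate step quantifies HCVcc-Cre infection. Cells, 1,000 per well, had compound added 4 h post-plating, then virus at ~0.5 moi, and were cultured 44 h.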
Vaccinia mCherry – qHTS for Stage-Specific Inhibitors of Vaccinia Orthopoxvirus: mCherry Reporter Primary qHTS. Vaccinia virus mCherry reporter infection, fluorescence. Potency, µM (top dose mostly 36.5 µM), for the others: at the highest dose activity change, negative = inhibition, most hits filed as inhibitors. 310,000 compounds, 0.63% hits; calls by dose curve; tested in A549 cells; note: nearly all actives have a fitted effect of over 35% in size
The depositor's hits bear a star; i = inactive; u = inconclusive; x = not tested or not shown. An excerpt weighted towards active compounds, which were near 3.3% of everything screened. % is set by controls: 0 for no effect and ±100 for the full control effect; potency is the fitted concentration of half-maximal effect.

SMILES | VACV Venus inh | HCV inhibitor | Vaccinia mCherry
CC(=O)n1cc(N(C(=O)CCl)c2ccc(C)cc2)c2ccccc21 | -19% | 1.6µM* | -10%
CN1CCN(C(=O)c2ccc(CNS(=O)(=O)c3cccc(Cl)c3)cc2)CC1 | -7% | 3% | i
CCOC(=O)C1=C(c2ccccc2)c2ccccc2N(S(=O)(=O)C(F)(F)F)C1C(=O)OCC (stereo not given) | 0% | 2.8µM* | -28%
COc1ccc(CN2CC[C@H]3C=CC[C@@H](C(=O)N4CCN(c5ccccc5)CC4)[C@H]3C2=O)cc1OC | -3% | x | -10%
Clc1ccc(OCCN2CCN(c3ncnc4sccc34)CC2)cc1 | x | 0.32µM* | x
COc1cc2ncnc(NCc3ccc(C)o3)c2cc1OC | x | -14% | x
O=C(Nc1ccc(-c2nc3ccccc3o2)c(O)c1)c1cc(-n2cnnc2)ccc1Cl | x | 11µM* | x
Cc1ccc2c(Cl)cc(Cl)c(OCC(=O)Nc3cccc(S(=O)(=O)N(C)C)c3)c2n1 | -3% | u | -27%
CCN(CC)S(=O)(=O)c1ccc(NC(=O)c2ccccc2N(C)S(C)(=O)=O)cc1 | x | 6% | x
CCN(CC)CCn1c(=N)n(CC(O)COc2ccccc2)c2ccccc21 (stereo not given) | -28% | u | -10%
Cc1cc(C)c2cccnc2c1O | -8% | x | -17%
CCOC(=O)C1C(C(C)=O)=C(c2ccccc2)c2ccccc2N1S(=O)(=O)C(F)(F)F (stereo not given) | -14% | -28% | -5%
CCOC(=O)C[C@H]1c2cc(F)ccc2S(=O)(=O)N1Cc1cc(OC)c(OC)c(OC)c1 | -9% | x | i
CC(C)(C)C(=O)N1CCN(c2ncnc3scc(-c4ccccc4)c23)CC1 | -23% | u | -23%
C=CCc1ccc(OCCOCCOc2ccc(C)cc2[N+](=O)[O-])c(OC)c1 | -35% | 11µM* | x
Cn1c(CSc2nc3ccccc3n2C)nc2ccccc21 | x | 9% | x
C=CCN1CC[C@]23c4c5ccc(O)c4OC2C(=O)CC[C@@]3(O)C1C5 (stereo not given in full) | -14% | 2.5µM* | i
COc1ccccc1OCCOCCOc1ccc(C)cc1[N+](=O)[O-] | -21% | -21% | -8%
COc1cc(=O)n2c(c1C(=O)N(C)Cc1nonc1C)CCN(C(=O)c1ccc(C)c(C)c1)CC2 | 2% | x | -9%
Cc1cccc(NC(=O)NCC(c2ccc(F)cc2)N2CCN(C)CC2)c1 (stereo not given) | x | -23% | x
CCN(c1ccccc1)S(=O)(=O)c1cc(C(=O)NCC(c2ccco2)N2CCCCC2)ccc1C (stereo not given) | -27% | u | u
O=C1NC(=Nc2ccccc2)S/C1=C\c1cccnc1 | x | 7% | x
CC1(C)CC(=O)C2=C(C1)NC(Nc1nc3ccccc3o1)=NC2c1ccccc1Cl (stereo not given) | -10% | x | 17%
N#Cc1ccc(OCC(O)CN2CCC(C(O)(c3ccccc3)c3ccccc3)CC2)cc1 (stereo not given) | -18% | 10µM* | i
COc1cccc(CN(C)CC(=O)Nc2cccc(S(N)(=O)=O)c2)c1OC | -5% | -6% | -25%
SMILES | VACV Venus inh | HCV inhibitor | Vaccinia mCherry
Cc1ccnc(NS(=O)(=O)c2ccc(NC(=O)C3CCCCC3)cc2)n1 | -9% | 2% | -10%
O=S(=O)(c1ccc(SCc2ccccc2)nc1)N1CCCCC1 | x | 1% | x
CCOC(=O)C1(C)CCCN(C(=O)CCc2ccccc2)C1 (stereo not given) | -4% | x | 35%
COc1ccc(-n2nc3c(c2NC(=O)c2ccc(Br)o2)CS(=O)(=O)C3)cc1 | x | 12% | x
COc1cccc(OC)c1OCCCOc1ccc([N+](=O)[O-])cc1Cl | -10% | u | i
CC1(C)N=C(N)NC(Nc2ccccc2Cl)=N1 | 0% | -8% | -7%
FC(F)(F)c1cc(-c2ccc(Cl)cc2)nc(NCc2cccnc2)n1 | u | 11µM* | u
O=C(c1cn(-c2ccccc2)nc1-c1ccccc1)N1CCOCC1 | x | -5% | x
Cc1ccc2nc(Cl)c3cc(C(=O)NCCCN(C)Cc4ccccc4)sc3c2c1 | -22% | x | -20%
Cn1c(NCC(O)c2ccccc2)nc2c1c(=O)n(Cc1ccc(Cl)c(Cl)c1)c(=O)n2C (stereo not given) | 10µM* | u | x
CN(C)C(CNC(=O)c1cc(S(=O)(=O)N2CCOCC2)ccc1Cl)c1cccs1 (stereo not given) | x | -17% | x
CC(=O)Nc1ccc(-c2csc(NC(=O)Cc3ccccc3F)n2)cc1 | -15% | u | u
COc1ccc(-c2c(C#N)c(N)nc3c2CCc2ccccc2-3)cc1OC | x | 11µM* | x
CCn1nc(NC(=O)c2ccncc2)c2cc3cc(C)ccc3nc21 | -25% | u | -8%
Cc1cc(Nc2cccc(Cl)c2)nc(N2CCOCC2)n1 | -27% | u | -21%
NS(=O)(=O)c1ccc(NC(=O)COc2ccc(C(=O)c3ccc(F)cc3)cc2)cc1 | x | 14µM* | x
